# Measured values from the supplement of paper PMC10849652.
# Targets with a hit are over-represented here; the source holds about 7,900 in all. About 0.6% of all pairs of compound and target were hits. A number with no mark means an inactive call.
# Experiments:
# Assay in all cases: log2 fold change, soluble protein after heating vs DMSO (PISA); higher = thermal stabilisation; K562 cells, 10 uM, 30 min; active = over 0.2 and 3.5 SD of the protein, either way, in both replicates (recomputed)
# [1] = compound: COC1=CC=C(C=C1)CN2C=CC3=C2C=C(C=C3)C(=O)NO
# Summary of the method: (§1)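 Quantification of soluble protein used TMTpro 16plex LC-MS/MS, with channel sums equalised. Samples were the supernatant after 21,000xg for 90 min of pooled aliquots from K562 cells (2×10^6 cells/mL) treated with 10 μM compound for 30 min, heated for 3 min over 48°C-58°C, and extracted in PBS with 0.5% NP-40 at 4°C. Values, from duplicates, describe thermal stability against control samples on a log2 fold-change scale.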
# filanesib = compound: CON(C)C(=O)N1N=C(c2cc(F)ccc2F)S[C@@]1(CCCN)c1ccccc1 [filanesib]
# Summary of the method: as §1
# zotarolimus = compound: CO[C@H]1C[C@@H]2CC[C@@H](C)[C@@](O)(O2)C(=O)C(=O)N2CCCC[C@H]2C(=O)O[C@H]([C@H](C)C[C@@H]2CC[C@H](n3cnnn3)[C@H](OC)C2)CC(=O)[C@H](C)/C=C(\C)[C@@H](O)[C@@H](OC)C(=O)[C@H](C)C[C@H](C)/C=C/C=C/C=C/1C [zotarolimus]
# Summary of the method: as §1
# idasanutlin = compound: COc1cc(C(=O)O)ccc1NC(=O)[C@@H]1N[C@@H](CC(C)(C)C)[C@](C#N)(c2ccc(Cl)cc2F)[C@H]1c1cccc(Cl)c1F [idasanutlin]
# Summary of the method: as §1
# alisertib = compound: COc1cc(Nc2ncc3c(n2)-c2ccc(Cl)cc2C(c2c(F)cccc2OC)=NC3)ccc1C(=O)O [alisertib]
# Summary of the method: as §1
# [2] = compound: COc1cc2nc(-c3cc(F)ccc3O)nc(N[C@@H]3CNC[C@H]3C(C)(C)O)c2cc1OC
# Summary of the method: as §1
# gefitinib = compound: COc1cc2ncnc(Nc3ccc(F)c(Cl)c3)c2cc1OCCCN1CCOCC1 [gefitinib]
# Summary of the method: as §1
# [3] = compound: COc1cccc2cc(-c3nc([C@H]4CC[C@H](C(=O)O)CC4)n4ncnc(N)c34)[nH]c12
# Summary of the method: as §1
# lapatinib = compound: CS(=O)(=O)CCNCc1ccc(-c2ccc3ncnc(Nc4ccc(OCc5cccc(F)c5)c(Cl)c4)c3c2)o1 [lapatinib]
# Summary of the method: as §1
# pictilisib = compound: CS(=O)(=O)N1CCN(Cc2cc3nc(-c4cccc5[nH]ncc45)nc(N4CCOCC4)c3s2)CC1 [pictilisib]
# Summary of the method: as §1
# Chain of UniProt Q99943 (Q99943 whole entry, looked up): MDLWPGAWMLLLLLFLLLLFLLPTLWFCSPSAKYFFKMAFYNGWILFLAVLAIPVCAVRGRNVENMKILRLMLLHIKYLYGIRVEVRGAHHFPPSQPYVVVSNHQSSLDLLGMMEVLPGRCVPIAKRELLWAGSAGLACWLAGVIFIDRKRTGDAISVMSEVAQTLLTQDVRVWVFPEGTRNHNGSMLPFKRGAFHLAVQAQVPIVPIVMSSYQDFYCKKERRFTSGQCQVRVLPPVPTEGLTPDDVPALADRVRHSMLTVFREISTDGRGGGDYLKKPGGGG
# Chain of UniProt O00116 (O00116 whole entry, looked up): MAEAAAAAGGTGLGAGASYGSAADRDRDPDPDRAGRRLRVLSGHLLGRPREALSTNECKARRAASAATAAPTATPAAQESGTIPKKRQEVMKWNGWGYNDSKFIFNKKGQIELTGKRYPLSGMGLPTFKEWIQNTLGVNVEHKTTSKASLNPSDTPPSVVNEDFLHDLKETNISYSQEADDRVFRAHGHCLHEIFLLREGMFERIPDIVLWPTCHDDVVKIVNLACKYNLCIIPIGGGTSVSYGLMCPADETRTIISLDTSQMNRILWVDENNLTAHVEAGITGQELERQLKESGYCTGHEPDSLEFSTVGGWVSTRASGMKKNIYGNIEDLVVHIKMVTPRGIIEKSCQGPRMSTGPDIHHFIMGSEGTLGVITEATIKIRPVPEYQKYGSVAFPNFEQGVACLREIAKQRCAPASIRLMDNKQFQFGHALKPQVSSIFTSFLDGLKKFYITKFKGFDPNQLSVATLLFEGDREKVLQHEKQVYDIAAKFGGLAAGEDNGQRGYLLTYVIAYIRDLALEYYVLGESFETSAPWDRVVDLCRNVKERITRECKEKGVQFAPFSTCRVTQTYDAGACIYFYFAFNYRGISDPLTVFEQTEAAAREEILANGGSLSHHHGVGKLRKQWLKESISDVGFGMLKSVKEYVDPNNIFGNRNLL
# Chain of UniProt O00170 (O00170 whole entry, looked up): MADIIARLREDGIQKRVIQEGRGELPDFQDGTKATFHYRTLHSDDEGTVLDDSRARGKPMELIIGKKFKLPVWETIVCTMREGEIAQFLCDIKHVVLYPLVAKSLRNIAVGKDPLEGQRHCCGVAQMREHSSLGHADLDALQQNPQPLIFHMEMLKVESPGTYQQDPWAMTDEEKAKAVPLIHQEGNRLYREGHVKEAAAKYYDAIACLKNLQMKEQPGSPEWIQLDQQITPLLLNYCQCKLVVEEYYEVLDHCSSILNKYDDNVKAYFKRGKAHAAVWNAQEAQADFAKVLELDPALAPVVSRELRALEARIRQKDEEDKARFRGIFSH
# Chain of UniProt Q07960 (Q07960 whole entry, looked up): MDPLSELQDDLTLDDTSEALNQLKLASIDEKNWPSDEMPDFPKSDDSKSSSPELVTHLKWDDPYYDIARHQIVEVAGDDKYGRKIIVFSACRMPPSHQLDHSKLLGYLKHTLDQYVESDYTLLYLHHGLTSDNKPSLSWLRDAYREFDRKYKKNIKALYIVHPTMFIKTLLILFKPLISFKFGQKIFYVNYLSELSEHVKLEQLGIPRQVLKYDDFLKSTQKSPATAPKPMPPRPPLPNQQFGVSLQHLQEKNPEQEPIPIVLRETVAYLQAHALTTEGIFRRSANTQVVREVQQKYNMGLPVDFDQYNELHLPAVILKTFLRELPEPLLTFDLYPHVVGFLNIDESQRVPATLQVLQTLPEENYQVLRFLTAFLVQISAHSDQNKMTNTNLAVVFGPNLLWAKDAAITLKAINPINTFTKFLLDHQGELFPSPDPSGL
# Chain of UniProt P31939 (P31939 whole entry, looked up): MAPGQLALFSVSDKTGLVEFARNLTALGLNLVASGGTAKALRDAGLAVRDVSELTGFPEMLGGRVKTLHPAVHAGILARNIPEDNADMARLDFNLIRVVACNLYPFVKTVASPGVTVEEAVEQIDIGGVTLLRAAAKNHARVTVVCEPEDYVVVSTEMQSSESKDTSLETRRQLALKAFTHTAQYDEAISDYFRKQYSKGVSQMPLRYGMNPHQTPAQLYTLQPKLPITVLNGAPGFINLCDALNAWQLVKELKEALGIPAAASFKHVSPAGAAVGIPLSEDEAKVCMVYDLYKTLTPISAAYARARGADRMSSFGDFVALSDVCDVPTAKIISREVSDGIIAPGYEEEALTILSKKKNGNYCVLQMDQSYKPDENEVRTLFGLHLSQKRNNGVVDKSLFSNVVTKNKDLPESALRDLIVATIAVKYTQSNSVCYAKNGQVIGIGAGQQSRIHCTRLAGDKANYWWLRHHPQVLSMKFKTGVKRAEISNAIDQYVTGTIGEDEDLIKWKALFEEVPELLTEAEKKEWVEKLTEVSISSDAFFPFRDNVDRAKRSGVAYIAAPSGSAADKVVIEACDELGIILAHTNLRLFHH
# Chain of UniProt O15440 (O15440 whole entry, looked up): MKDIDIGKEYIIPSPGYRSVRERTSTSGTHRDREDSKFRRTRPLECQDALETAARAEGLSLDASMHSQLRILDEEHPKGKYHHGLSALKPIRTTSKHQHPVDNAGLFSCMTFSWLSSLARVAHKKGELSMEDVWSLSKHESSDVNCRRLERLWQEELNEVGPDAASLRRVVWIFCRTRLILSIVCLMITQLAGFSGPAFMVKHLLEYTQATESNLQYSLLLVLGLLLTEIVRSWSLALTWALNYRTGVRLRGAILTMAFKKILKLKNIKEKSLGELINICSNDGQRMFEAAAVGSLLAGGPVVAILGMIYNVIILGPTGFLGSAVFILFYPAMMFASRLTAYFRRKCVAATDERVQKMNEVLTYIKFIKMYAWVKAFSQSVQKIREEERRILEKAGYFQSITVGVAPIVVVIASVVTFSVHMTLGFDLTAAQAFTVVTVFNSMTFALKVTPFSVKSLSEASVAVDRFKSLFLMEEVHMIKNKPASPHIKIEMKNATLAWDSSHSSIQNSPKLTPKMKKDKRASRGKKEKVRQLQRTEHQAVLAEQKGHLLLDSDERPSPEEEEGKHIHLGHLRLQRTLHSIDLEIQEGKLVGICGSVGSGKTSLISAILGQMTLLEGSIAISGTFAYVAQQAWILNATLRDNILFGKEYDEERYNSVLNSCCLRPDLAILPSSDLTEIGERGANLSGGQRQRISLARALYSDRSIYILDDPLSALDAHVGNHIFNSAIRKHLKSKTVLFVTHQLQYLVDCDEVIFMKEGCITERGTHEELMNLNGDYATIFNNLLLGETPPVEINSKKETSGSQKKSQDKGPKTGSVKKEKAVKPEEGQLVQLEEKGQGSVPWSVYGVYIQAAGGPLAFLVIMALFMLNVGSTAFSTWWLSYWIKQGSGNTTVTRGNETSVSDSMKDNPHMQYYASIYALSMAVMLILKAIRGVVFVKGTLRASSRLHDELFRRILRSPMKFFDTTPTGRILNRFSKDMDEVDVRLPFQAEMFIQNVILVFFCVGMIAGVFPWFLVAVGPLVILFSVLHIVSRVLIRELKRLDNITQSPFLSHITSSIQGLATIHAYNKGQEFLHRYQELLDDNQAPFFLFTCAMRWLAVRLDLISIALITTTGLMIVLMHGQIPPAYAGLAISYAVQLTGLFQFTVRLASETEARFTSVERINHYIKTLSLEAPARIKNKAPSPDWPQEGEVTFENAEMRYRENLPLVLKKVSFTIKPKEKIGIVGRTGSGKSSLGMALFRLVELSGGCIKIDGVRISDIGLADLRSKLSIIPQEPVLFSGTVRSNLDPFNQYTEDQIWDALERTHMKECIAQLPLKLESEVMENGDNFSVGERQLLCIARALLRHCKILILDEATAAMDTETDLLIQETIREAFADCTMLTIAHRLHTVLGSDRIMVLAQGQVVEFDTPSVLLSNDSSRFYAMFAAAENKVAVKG
# Chain of UniProt O43861 (O43861 whole entry, looked up): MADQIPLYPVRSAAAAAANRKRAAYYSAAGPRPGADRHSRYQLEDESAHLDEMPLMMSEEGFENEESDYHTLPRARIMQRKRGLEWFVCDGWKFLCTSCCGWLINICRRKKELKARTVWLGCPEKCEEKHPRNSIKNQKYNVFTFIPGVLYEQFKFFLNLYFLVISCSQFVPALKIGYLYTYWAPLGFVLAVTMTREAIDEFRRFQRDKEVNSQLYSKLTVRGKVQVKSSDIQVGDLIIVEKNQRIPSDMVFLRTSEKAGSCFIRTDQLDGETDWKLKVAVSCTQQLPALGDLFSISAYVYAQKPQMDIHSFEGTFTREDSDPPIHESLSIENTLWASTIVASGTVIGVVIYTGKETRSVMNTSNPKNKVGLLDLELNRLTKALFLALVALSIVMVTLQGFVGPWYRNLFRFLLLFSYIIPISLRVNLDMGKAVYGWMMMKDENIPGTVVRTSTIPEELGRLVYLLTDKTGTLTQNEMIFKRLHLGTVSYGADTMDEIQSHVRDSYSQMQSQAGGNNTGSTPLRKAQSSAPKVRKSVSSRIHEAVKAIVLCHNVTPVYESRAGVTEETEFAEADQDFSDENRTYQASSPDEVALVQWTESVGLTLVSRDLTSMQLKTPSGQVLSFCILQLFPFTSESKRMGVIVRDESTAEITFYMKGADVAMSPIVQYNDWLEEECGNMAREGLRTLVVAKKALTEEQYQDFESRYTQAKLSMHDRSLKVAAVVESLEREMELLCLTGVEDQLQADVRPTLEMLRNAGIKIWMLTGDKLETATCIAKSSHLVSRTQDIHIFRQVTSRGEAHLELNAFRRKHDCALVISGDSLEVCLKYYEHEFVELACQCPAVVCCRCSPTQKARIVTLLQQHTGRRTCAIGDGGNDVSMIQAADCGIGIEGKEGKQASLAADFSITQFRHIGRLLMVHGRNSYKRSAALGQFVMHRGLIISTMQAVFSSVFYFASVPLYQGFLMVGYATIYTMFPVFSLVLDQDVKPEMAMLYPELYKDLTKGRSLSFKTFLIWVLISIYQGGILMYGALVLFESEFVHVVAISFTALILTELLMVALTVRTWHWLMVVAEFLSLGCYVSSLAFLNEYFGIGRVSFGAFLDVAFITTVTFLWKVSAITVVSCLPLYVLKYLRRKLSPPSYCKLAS
Target,log2 fold change [1],log2 fold change (filanesib),log2 fold change (zotarolimus),log2 fold change (idasanutlin),log2 fold change (alisertib),log2 fold change [2],log2 fold change (gefitinib),log2 fold change [3],log2 fold change (lapatinib),log2 fold change (pictilisib)
ATP9B (UniProt O43861),-0.019,0.192,-0.054,0.022,-0.039,0.023,0.101,0.178,0.019,0.012
ATP6V0A1 isoform 3 (UniProt Q93050),0.021,-0.105,0.073,0.112,0.027,-0.298,-0.18,-0.21,0.033,-0.284
BAP1 (UniProt Q92560),0.032,0.111,0.046,0.164,-0.112,-0.006,-0.055,-0.024,0.119,0.062
AP2M1 (UniProt Q96CW1),-0.008,0.048,0.017,-0.018,-0.06,0.01,0.032,0.01,0.014,-0.021
AARS2 (UniProt Q5JTZ9),-0.053,-0.159,0.029,-0.107,0.016,-0.012,-0.002,0.047,-0.005,0.06
ATF7 isoform 6 (UniProt P17544),0.04,0.417,0.03,0.084,-0.007,-0.004,0.09,0.09,0.121,–
ATIC (UniProt P31939),0.047,-0.039,0.046,-0.03,-0.092,-0.027,0.114,-0.008,-0.001,-0.008
AGPS (UniProt O00116),0.074,-0.145,0.05,-0.037,-0.03,-0.044,0.069,0.048,0.018,-0.003
ABHD17A isoform 2 (UniProt Q96GS6),-0.194,0.086,0.012,0.034,0.032,0.069,0.081,0.027,-0.038,0.077
AUP1 (UniProt Q9Y679),-0.069,-0.269 (active),-0.014,-0.022,-0.013,-0.163,-0.034,0.022,-0.007,-0.059
ABCB6 (UniProt Q9NP58),-0.007,-0.077,0.055,-0.137,-0.069,0.058,-0.011,0.024,-0.005,0.06
ARL1 (UniProt P40616),-0.007,-0.155,0.03,-0.254 (active),-0.124,-0.042,0.047,0.042,0.117,-0.135
AKR1C3 (UniProt P42330),0.87 (active),-0.028,0.066,-0.074,-0.087,-0.176,0.031,-0.214,-0.065,0.061
ATL2 (UniProt Q8NHH9),-0.006,-0.03,0.026,-0.052,0.008,0.148,0.016,0.034,-0.039,0.003
AIP (UniProt O00170),0.06,-0.041,0.021,-0.019,-0.046,0.054,-0.002,-0.019,-0.019,0.015
ACADM isoform 2 (UniProt P11310),0.039,-0.036,0.014,-0.039,-0.055,0.039,0.017,0.046,0.001,0.029
AP2A2 isoform 2 (UniProt O94973),0.009,0.064,0.003,0.022,-0.095,0.083,0.027,0,0.01,-0.002
ATP2A3 isoform 2 (UniProt Q93084),-0.016,-0.118,-0.009,-0.027,-0.082,-0.004,-0.029,0.02,-0.002,0.027
BECN1 (UniProt Q14457),0.094,-0.005,-0.142,-0.159,-0.081,0.117,0,-0.045,0.008,0.086
ABCC5 (UniProt O15440),-0.026,0.001,-0.02,0.017,-0.026,0.053,0.089,-0.05,0,-0.037
ARHGAP1 (UniProt Q07960),-0.016,0.084,0.038,0.004,-0.011,0.152,0.005,-0.036,-0.035,0.024
ATP1B3 (UniProt P54709),0.082,0.073,-0.034,0.014,-0.032,0.034,0.025,0.092,-0.051,-0.012
AGPAT1 (UniProt Q99943),-0.004,0.001,-0.048,-0.059,-0.081,0.176,0.028,0.021,0.074,0.017
ACO2 (UniProt Q99798),-0.101,-0.081,0.015,-0.086,-0.016,0.036,0.008,0.071,-0.018,0.041
BOP1 (UniProt Q14137),-0.059,0.161,0.054,0.077,-0.131,-0.085,0.017,-0.012,-0.034,0
ALDH2 (UniProt P05091),-0.011,-0.142,0.055,-0.104,0.015,-0.006,0.028,0.069,-0.02,0.043
BZW2 (UniProt Q9Y6E2),-0.029,-0.05,0.02,-0.126,-0.056,0.011,-0.009,0.023,-0.055,-0.034
